PubChem BioAssay AID492948 (National Center for Advancing Translational Sciences (NCATS), 2010)
Records with an inconclusive call do not appear. A number with no mark means an inactive call. The source made the active and inactive calls. The call rests on the fitted dose curve; in most records, active means well fitted activation curve with a large enough effect; inconclusive means small, poorly fitted or top-dose-only effect; inactive means no such curve, though single readings can be large or run the other way.

Assay: qHTS Assay for Agonists of the Relaxin Receptor RXFP1: V1B Hit Validation;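 further: counter-screen in HEK293 cells expressing V1B rather than RXFP1 for selectivity; nearly all actives have a fitted effect of over 65% in size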;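 on activation: cAMP accumulation with PDE4 inhibitor Ro 20-1724 present during compound exposure; 0% = buffer alone basal and 100% = 29 nM porcine relaxin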
Settings: HEK293 V1B cells, cAMP TR-FRET, 30 min; series mostly up to 115 µM; activation: at the top concentration
Summary of the method: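 HEK293 cells (2000/well) were exposed to compounds for 30 min at 37C with PDE4 inhibitor Ro 20174. cAMP was read by TR-FRET after lysis, normalized to buffer and 29 nM porcine relaxin, and EC50 was fitted by Hill equation.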
Potency means the concentration at half of the fitted maximal effect.

Row | Structure (SMILES) | Potency | activation
1 | COc1ccc(C(=O)Nc2ccc(S(=O)(=O)Nc3onc(C)c3C)cc2)c(OC)c1 | 14.9 µM (active) | 
2 | Brc1ccc(-c2nn3c(-c4ccco4)nnc3s2)o1 | 13.8 µM (active) | 
3 | CC(=O)C1C(c2ccccc2)c2c(noc2C)CC1(C)O (configuration not stated) |  | -3.38%
4 | Nc1ncnc2c1ncn2C1OC(CO)C(O)C1O (configuration not stated) | 9.77 µM (active) | 
5 | CCc1ccc2n(-c3ccc(OC)cc3)c([S-])c(C(=O)Nc3cc(C)cc(C)c3)[n+]2c1 | 30.8 µM (active) | 
6 | Cc1cccc(C(=O)Nc2ccccc2C(=O)NCc2ccco2)c1 |  | -0.448% [at 127 µM]
7 | Cc1noc(NS(=O)(=O)c2ccc(N3Cc4ccccc4C3=O)cc2)c1C | 11.9 µM (active) | 
8 | CN(C)c1ccc(NC(=O)C2C3C=CC(C3)C2C(=O)O)cc1 (configuration not stated) |  | -1.47%
9 | O=C(O)c1ccc(N2C(=O)c3cccc4c(C(=O)O)ccc(c34)C2=O)cc1 | 47.3 µM (active) | 
10 | O=C(Oc1ccccc1)Oc1ccc2c(c1)oc(=O)c1ccccc12 | 21.8 µM (active) | 
11 | COc1ccc(NC(=O)CCCc2nnc3n(C)c(=O)c4sccc4n23)cc1 | 43.6 µM (active) | 
12 | NS(=O)(=O)c1ccc(CCNC(=O)C2CCN(c3ncnc4c3nc3n4CCCCC3)CC2)cc1 | 38.9 µM (active) | 
13 | COc1ccc(CN2C(=O)c3cccnc3C2=O)cc1S(=O)(=O)N1CCCCC1C (configuration not stated) | 8.68 µM (active) | 
14 | O=C(Nc1ccccc1C(=O)O)c1ccc(NC(=O)C2CC2)cc1 |  | 2.23%
15 | CC1CCCN(C(=O)COC(=O)CNC(=O)c2sc3ccccc3c2Cl)C1 (configuration not stated) | 8.68 µM (active) | 
16 | N#CCCSc1ncnc2c1oc1ccccc12 | 19.4 µM (active) | 
17 | Cc1cccc2cc(C#N)c(SCC(=O)NCc3cccs3)nc12 | 19.4 µM (active) | 
18 | O=C(COc1ncnc2scc(-c3ccccc3)c12)NCCN1C(=O)CSC1=O | 19.4 µM (active) | 
19 | CCOC(=O)c1sc(=NC(=O)c2ccc(S(=O)(=O)N(C)c3ccccc3)cc2)n(C)c1C | 30.8 µM (active) | 

Row | Structure (SMILES) | Potency | activation
20 | CC[n+]1ccc(/C=C/c2ccc(N(C)C)cc2)c2ccccc21 |  | -21.1%
21 | COc1ccc(CN2C(=O)c3cccnc3C2=O)cc1S(=O)(=O)NC1CCCCC1C (configuration not stated) | 38.9 µM (active) | 
22 | Cc1cc(C(=O)OCC(=O)c2ccc(Br)s2)no1 | 21.8 µM (active) | 
23 | COc1cccc(CNC(=O)c2ccc(CS(=O)Cc3ccc(C)cc3)o2)c1 (configuration not stated) |  | 1.42% [at 44.9 µM]
24 | Cn1c(N)c(C(=O)CSc2nnc(NC3CCCCC3)s2)c(=O)n(C)c1=O |  | -26.8%
25 | CCN(CC)CCCCCC(=O)Nc1ccccc1C(=O)Nc1ccccc1 |  | -2.76% [at 127 µM]
26 | Cc1cc(Br)c2nc3c(c(C(=O)O)c2c1)CCCCC3 | 1.54 µM (active) | 
27 | COC(=O)c1c(N2C(=O)CC(Sc3ncccc3C(=O)O)C2=O)sc(C)c1C (configuration not stated) |  | -11.8%
28 | CN(C)S(=O)(=O)c1cccc(COc2ncnc3c(Cl)cc(Cl)cc23)c1 | 27.5 µM (active) | 
29 | O=C(Nc1cc(S(=O)(=O)N2CCOCC2)ccc1N1CCOCC1)c1cn2ccccc2n1 | 30.9 µM (active) | 
30 | O=C(Nc1ccccc1C(=O)NCCc1ccc(O)cc1)c1ccco1 |  | 3.88% [at 127 µM]
31 | CC(=O)c1sc(NC(=O)C(C)C)nc1C | 17.3 µM (active) | 
32 | CC(NC(=O)c1ccccc1NC(=O)c1ccco1)C(=O)O (configuration not stated) |  | 2.15% [at 127 µM]
33 | Cc1nn(CCCC(=O)NCc2ccc(F)cc2)c(=O)c2nccn12 | 38.9 µM (active) | 
34 | COc1cccc(C(=O)CSc2nnc(-c3cc(OC)cc(OC)c3)o2)c1 | 10.9 µM (active) | 
35 | COc1ccc(CNC(=O)CN2C(=O)NC(C)(c3cccc(Br)c3)C2=O)cc1 (configuration not stated) |  | 1.48%
36 | COc1ccc(/C=C2/SC(=O)N(CC(=O)Nc3cc(C)on3)C2=O)cc1OC |  | -72.1%
37 | O=C(Nc1ccccc1)c1ccccc1NC(=O)C1CCCCC1 |  | -0.678% [at 127 µM]
